Experimental data reported in PubChem BioAssay AID2517 (National Center for Advancing Translational Sciences (NCATS), 2012).
About 1,200 (0.34%) of roughly 350,000 compounds were called active. Not shown: some 3% with an inconclusive outcome. For the sample, actives were picked, then their nearest neighbours and some compounds at random. Values without a mark were called inactive. Calls come from the whole dose curve; as a rule, active = well fitted inhibition curve with a large enough effect; inconclusive = small, poorly fitted or top-dose-only effect; inactive = no such curve, though single readings can be large or run the other way.

Each compound was assayed against DNA repair nuclease/redox regulator APEX1 (Homo sapiens) (UniProt P27695) (assay: qHTS Assay for Inhibitors of the Human Apurinic/apyrimidinic Endonuclease 1 (APE1)). Conditions: recombinant APE1, TAMRA/BHQ-2 abasic DNA cleavage fluorescence; activity change, negative = inhibition: at 65.8 µM (top of the series).
In short: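 Endonuclease cleavage of a quenched abasic-site DNA duplex (50 nM) by APE1 (0.75 nM) was tracked by TAMRA dequenching. Compounds were preincubated with enzyme 15 min at room temperature; data normalized to buffer-only and DMSO wells plus NSC13755 control.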
Note: nearly all actives have a fitted effect of over 55% in size.
Potency is the fitted concentration of half-maximal effect.
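Throughout, for activity change, negative = inhibition: plate controls were vehicle for no effect and reference inhibitor for full effect.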

Chain of DNA repair nuclease/redox regulator APEX1 (Homo sapiens) (P27695 whole entry, looked up): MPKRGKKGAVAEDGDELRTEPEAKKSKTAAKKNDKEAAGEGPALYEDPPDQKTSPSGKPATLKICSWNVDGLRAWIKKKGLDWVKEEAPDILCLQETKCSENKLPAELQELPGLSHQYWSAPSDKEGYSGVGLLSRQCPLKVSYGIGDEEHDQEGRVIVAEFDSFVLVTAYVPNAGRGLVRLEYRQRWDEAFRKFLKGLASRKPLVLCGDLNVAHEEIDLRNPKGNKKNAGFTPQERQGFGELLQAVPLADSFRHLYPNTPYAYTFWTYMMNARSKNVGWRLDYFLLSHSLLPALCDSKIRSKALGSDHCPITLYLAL

In the case of Cc1cc2nc3c(=O)[nH]c(=O)nc-3n(C[C@H](O)[C@H](O)[C@H](O)CO)c2cc1C, the Potency is reported as “inactive”.
For N#Cc1c(-c2cccs2)nc(SCC(=O)c2ccc(Br)cc2)[nH]c1=O, the Potency was 39.8 µM (active).
In the case of Cc1ccc(-c2nc(SCC(=O)Nc3ccccc3OC(F)F)c3c(C)c(C(=O)O)sc3n2)cc1, the Potency is reported as 39.8 µM (active).
In the case of O=C1N[C@H](Cc2c[nH]c3ccccc23)COC(=O)[C@H](Cc2ccc(F)cc2)C/C=C\C[C@H]1CC(=O)N(CCO)Cc1ccccc1, the Potency is reported as 21.2 µM (active).
In the case of CC(C)(C)OC(=O)C[C@@H]1C/C=C\C[C@@H](CC(=O)NCCO)C(=O)N[C@H](Cc2c[nH]c3ccccc23)COC1=O, the Potency is reported as 15 µM (active).
COc1ccc(CCCOC(Cn2ccnc2)c2ccc(OC)cc2)cc1 (centres undefined) was tested, and the Potency was “inactive”.
In the case of Cc1ccc(N=C2NC(=O)/C(=C/C=C/c3ccco3)S2)cc1C, the Potency is reported as 28.2 µM (active).
For COc1ccc2[nH]c3c(C)c4cc[n+](C)cc4c(C)c3c2c1, the Potency was 12.6 µM (active).

Going from COC(=O)C/C=C/[C@@H](C)[C@H](NC(=O)OCC(Cl)(Cl)Cl)c1ccccc1 to COC(=O)C(C(=O)OC)[C@@H](NC=O)c1ccccc1, the “activity change, negative = inhibition” value falls from 3.41% to 0.907%.

Compared with O=c1c(-c2ccc(F)cc2)nc2cnc(N3CCNCC3)nc2n1Cc1cccs1, CCCn1c(-c2ccc(F)cc2)nc2c(NC3CCN(Cc4ccccc4)C3)nc(C)nc21 (centres undefined) is lower in “activity change, negative = inhibition” value: 12.1% for the first, 7.5% for the second.

First: CCCCC/C=C\C/C=C\CCCCCCCCCC(N)=O
Second: CC/C=C\C/C=C\C/C=C\C/C=C\C/C=C\C/C=C\CCC(=O)NC(C)C(=O)O (centres undefined)
The “activity change, negative = inhibition” value of the first is higher: 3.71% for the first, -0.719% for the second.

Going from Cc1cc(C)c2c(=O)[nH]c(SCC(=O)Nc3ccc(Br)cc3)nc2n1 to O=C(CSc1nc2ccccc2c(=O)[nH]1)Nc1nc(-c2ccc(Br)cc2)cs1, the “activity change, negative = inhibition” value falls from 5.12% to -13.4%.

Compared with O=C(O)c1ccc(/C=C2/SC(=S)N(c3cccc(C(F)(F)F)c3)C2=O)cc1, COc1ccccc1NC(=O)CSc1nc2sc3c(c2c(=O)n1-c1ccccc1)CCN(C)C3 is higher in “activity change, negative = inhibition” value: 20.2% for the first, 34.8% for the second.

First: OC[C@H]1O[C@@H](n2cnc3c(N[C@H]4CC5CCC4C5)ncnc32)[C@H](O)[C@@H]1O (some centres undefined)
Second: Nc1nc2c(nc(Cl)n2C2OC(CO)C(O)C2O)c(=O)[nH]1 (centres undefined)
The “activity change, negative = inhibition” value of the first is higher: 13.8% for the first, 12.3% for the second.

First: C=C(C(C)=O)C(O)c1ccc([N+](=O)[O-])cc1 (centres undefined)
Second: COC(=O)c1ccc(C(NC(=O)OCc2ccccc2)/C(C)=C/[C@@H](C)C(=O)NCc2cc(C)on2)cc1 (some centres undefined)
The “activity change, negative = inhibition” value of the first is lower: -1.09% for the first, 0.278% for the second.

Compared with CCCCC[C@H](O)/C=C/[C@@H]1[C@@H](CC(=O)CCC(=O)O)[C@@H](O)C[C@H]1O, CS(=O)(=O)NC(=O)CCC/C=C\C[C@H]1C(=O)C[C@@H](O)[C@@H]1/C=C/[C@H](O)COc1ccccc1 is lower in “activity change, negative = inhibition” value: 1.56% for the first, 1.1% for the second.

Compared with CCOC(=O)c1ccc[n+](CC(=O)Nc2ccccc2OC(F)F)c1, O=C1CSc2ccc(C(=O)NCc3ccccn3)cc2N1 is higher in “activity change, negative = inhibition” value: 0.0835% for the first, 6.27% for the second.

Compared with CC(=O)Oc1c2c(c3c(c1CC=C(C)C)O[C@@]14C(=CC5CC1C(C)(C)OC4(C/C=C(\C)C(=O)O)C5=O)C3=O)OC(C)(CCC=C(C)C)C=C2 (some centres undefined), C[C@H]1COC(=O)[C@H](CC(=O)OC(C)(C)C)C/C=C\C[C@@H](CC(=O)N[C@H](CO)Cc2ccccc2)C(=O)N1 is higher in “activity change, negative = inhibition” value: -5.43% for the first, 4.54% for the second.

First: CC(C)(C)OC(=O)C[C@@H]1C/C=C\C[C@H](CC(=O)N[C@@H](CO)Cc2ccccc2)C(=O)N[C@H](Cc2ccccc2)COC1=O
Second: CC(C)(C)OC(=O)C[C@@H]1C/C=C\C[C@@H](CC(=O)N(CCO)Cc2ccccc2)C(=O)N[C@H](Cc2ccccc2)COC1=O
The “activity change, negative = inhibition” value of the first is higher: -4.67% for the first, -32.1% for the second.

Compared with O=C1N[C@@H](c2ccccc2)COC(=O)[C@H](Cc2ccc(F)cc2)C/C=C\C[C@@H]1CC(=O)N(CCO)Cc1ccccc1, CCCCc1nn(-c2ccccc2C(F)(F)F)c(=O)n1Cc1ccc(-c2ccccc2S(=O)(=O)NC(=O)c2sccc2C)cc1 is lower in “activity change, negative = inhibition” value: 27.2% for the first, -6.08% for the second.

First: CCC[C@@H]1C[C@@]1(CCC)C(NC(=O)c1ccc(-c2ccccc2)cc1)c1cccc(Cl)c1 (some centres undefined)
Second: COc1cccc(-c2cc(NCCc3c[nH]c4ccc(OC)cc34)ncn2)c1
The “activity change, negative = inhibition” value of the first is lower: -0.889% for the first, 3.71% for the second.

Compared with COc1ccc(C(=O)N2CCC3(CC2)CCN(c2ccccn2)CC3)cc1, COc1ccc2[nH]c(C(=O)N3CCN(C)CC3)c(C)c2c1 is lower in “activity change, negative = inhibition” value: 4.46% for the first, -10.7% for the second.

First: NC(=O)C1CCN(c2nc(-c3cccc(F)c3)cs2)CC1
Second: COc1ccc2[nH]c(=S)cc(C)c2c1
The “activity change, negative = inhibition” value of the first is lower: 16.9% for the first, 17.4% for the second.

First: C=C[C@](C)(O)CCC1C(=C)CCC2[C@@](C)(CO)CCC[C@@]12C (some centres undefined)
Second: CC/C=C\C/C=C\C/C=C\C/C=C\C/C=C\C/C=C\CCC(=O)NCCc1ccc(O)c(O)c1
The “activity change, negative = inhibition” value of the first is higher: -0.9% for the first, -1.09% for the second.

First: CC(=O)OCC1OC(C#Cc2ccccc2Cl)C=CC1OC(C)=O (centres undefined)
Second: CC(C)(C)c1ccc(OC2C=CC(C#Cc3ccccc3)OC2CO)cc1 (centres undefined)
The activity change, negative = inhibition of the first is lower: -9.65% [at 12.4 µM] for the first, 3.5% [at 12.4 µM] for the second.

Compared with CO[C@H]1COC(=O)[C@@H](OCc2ccccc2)/C=C\[C@H](C)[C@@H](OC)COC(=O)[C@H](OCc2ccccc2)/C=C\[C@@H]1C, COc1ccc(-c2nc3c(c4c2C[C@H](c2ccccc2)OC4)CN(C(=O)c2cccnc2)CC3)c(C)c1 is lower in activity change, negative = inhibition: 33.1% [at 12.4 µM] for the first, -2.55% [at 12.4 µM] for the second.
